From PubChem BioAssay come the findings set out here.

The test concerns Aerobactin synthetase IucA (Klebsiella pneumoniae hvKP1). The test is described as follows: IucA enzyme inhibition, primary screen, biochemical, Spectrum library (AID 1346200).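 Further: 100% = wells without compound and 0% = wells lacking enzyme.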 As to conditions: malachite green pyrophosphate, A620, at 8 µM, active compounds read low.

Values without a mark were called inactive. How the calls were made is not given here.

For the compound `COc1ccc2c(c1)c(CC(=O)OCC(=O)O)c(C)n2C(=O)c1ccc(Cl)cc1`, the activity remaining is 92.7%.
On to `Cc1onc(-c2c(Cl)cccc2Cl)c1C(=O)N[C@@H]1C(=O)N2[C@@H]1SC(C)(C)[C@@H]2C(=O)O`, for which the activity remaining was 121%.
For `CS(=O)(=O)OCCCCOS(C)(=O)=O`, the activity remaining was 79.2%.
In the case of `CC(=O)[C@H]1CCC2C3CCC4=CC(=O)CC[C@]4(C)C3CC[C@@]21C` (stereo not given in full), the activity remaining was 106%.
On to `CC(=O)Oc1c(C)c(C)c2c(c1C)CCC(C)(CCCC(C)CCCC(C)CCCC(C)C)O2` (stereo not given), for which the activity remaining was 96.6%.
`O=C(O)/C=C/C=C/c1ccccc1`: the activity remaining is 103%.
`CC(=O)OCC(=O)[C@@]1(O)[C@H](C)CC2C3CCC4=CC(=O)C=C[C@]4(C)[C@@]3(F)[C@@H](O)C[C@@]21C` (stereo not given in full): the activity remaining is 119%.
In the case of `O=C(/C=C(\O)c1ccccc1)c1ccccc1O` it was 120%; in that of `CC(C)c1c(C(=O)c2ccccc2)c(-c2ccccc2)c(-c2ccc(F)cc2)n1CC[C@@H](O)C[C@@H](O)CC(=O)O`, 116%; in that of `O=c1cc(-c2ccccc2)oc2cc(O)c(O)c(O)c12`, 122%.
For the compound `O=C(Cn1ccnc1[N+](=O)[O-])NCCO`, the activity remaining is 111%.
For the compound `C=C(C)C1CC=C(CO)CC1` (stereo not given), the activity remaining is 117%.
As to `Oc1ccc2c(c1)OCC1(O)Cc3cc(O)c(O)cc3C21` (stereo not given), the activity remaining was 91.6%.
Turning to `N[C@H](Cc1ccccc1)C(=O)O`, the activity remaining was 122%.
For the compound `COc1cccc2c1C(=O)c1c(O)c3c(c(O)c1C2=O)C[C@@](O)(C(=O)CO)C[C@@H]3OC1C[C@H](N)[C@H](O)[C@H](C)O1` (stereo not given in full), the activity remaining was 87.4%.
The figure for `CC(=O)N[C@@H](CCC(=O)O)C(=O)O` is 92.3%; for `CC(C)c1c(O)ccc2c1CCC1C(C)(C)CCC[C@]21C` (stereo not given in full) it is 116%.
For `CC(C)=CCC1=C(O)c2ccccc2C(=O)C1=O`, the activity remaining is 119%.
For `COc1ccc2c(c1)O[C@@H]1COc3cc(OC)c(OC)cc3[C@@H]1C2=O`, the activity remaining was 111%.
Consider `N=c1ccn2c(n1)O[C@@H]1C2O[C@H](CO)[C@H]1O` (stereo not given in full), for which the activity remaining was 105%.
With `CC(=O)O[C@@H]1CC2C(C)(C)[C@H](O)C[C@H](O)[C@]2(C)C2CC[C@@]3(C)C(=CC(=O)O[C@H]3c3ccoc3)[C@@]21C` (stereo not given in full), the activity remaining was 102%.
Take `COC(=O)C[C@@H]1C2(C)C(=O)[C@@H](CC3=C4CC(O)O[C@@H](c5ccoc5)[C@]4(C)CCC32)[C@H](O)C1(C)C` (stereo not given in full): the activity remaining is 128%.
`CCN1CCN(C(=O)NC(C(=O)NC2C(=O)N3C(C(=O)O)=C(CSc4nnnn4C)CSC23)c2ccc(O)cc2)C(=O)C1=O` (stereo not given): the activity remaining was 125%.
As to `Cc1cc(=O)[nH]c(=S)[nH]1`, the activity remaining was 95.7%.
Take `CC(=O)O[C@H]1C[C@@H](OC(C)=O)C(C)(C)C2C[C@@H](OC(C)=O)[C@]3(C)C([C@H](OC(C)=O)C[C@@]4(C)[C@H](c5ccoc5)OC(=O)[C@H]5O[C@]543)[C@]21C` (stereo not given in full): the activity remaining was 104%.
As for `CC(=O)O[C@@H]1C[C@@]23C[C@@]24CC[C@H](O[C@@H]2OC[C@@H](O)[C@H](O)[C@H]2O)C(C)(C)C4CCC3[C@]2(C)C[C@@H]3OC4(C[C@@H](C)[C@@H]3[C@@]12C)O[C@H](O)[C@]1(C)O[C@H]41` (stereo not given in full), the activity remaining is 87.7%.
With `COC(=O)C[C@H]1C(C)(C)C(=O)[C@@H]2CC3=C4CC(=O)O[C@@H](c5ccoc5)[C@]4(C)CCC3C1(C)C2=O` (stereo not given in full), the activity remaining is 102%.
Regarding `CCc1ccc2c(O)c3c(cc2c1C(=O)OC)C(=O)c1c(O)ccc(O)c1C3=O`, the activity remaining was 115%.
In the case of `COc1ccc2c(c1)OC[C@@H](Cc1ccc(OC)c(OC)c1)[C@@H]2O` it was 121%; in that of `CC[C@H]1OC(=O)[C@H](C)[C@@H](O[C@H]2C[C@@](C)(OC)[C@@H](O)[C@H](C)O2)[C@H](C)[C@@H](O[C@@H]2O[C@H](C)C[C@H](N(C)C)[C@H]2O)[C@](C)(O)C[C@@H](C)CN(C)[C@H](C)[C@@H](O)[C@]1(C)O`, 104%; in that of `COc1ccc(-c2coc3cc(O)ccc3c2=O)c(O)c1O`, 114%.
For `N[C@H](C(=O)O)[C@@H]1CC(Cl)=NO1`, the activity remaining was 112%.
In the case of `COc1ccc(C[C@H](N)C(=O)N[C@@H]2[C@@H](CO)OC(n3cnc4c(N(C)C)ncnc43)[C@@H]2O)cc1` (stereo not given in full) it was 87.5%.
Turning to `O=C1C(=O)c2ccccc2C(O)=C1C1CCC(c2ccc(Cl)cc2)CC1` (stereo not given), the activity remaining was 101%.
`O=C(Oc1cc(OC(=O)c2ccccc2)c2c(c1)O[C@H](c1ccc(OC(=O)c3ccccc3)c(OC(=O)c3ccccc3)c1)[C@@H](OC(=O)c1ccccc1)C2)c1ccccc1`: the activity remaining is 106%.
As for `C/C=C/C(=O)N(CC)c1ccccc1C`, the activity remaining is 112%.
Turning to `Cc1ccc(-c2cc(C(F)(F)F)nn2-c2ccc(S(N)(=O)=O)cc2)cc1`, the activity remaining is 95%.
For `COc1ccc(-c2oc3cc(OC)c(OC)c(OC)c3c(=O)c2OC)cc1`, the activity remaining was 115%.
Turning to `Cc1cc(/C=C/c2ccc3cc(N(C)C)ccc3[n+]2C)c(C)n1-c1ccccc1`, the activity remaining was 72.1%.
Regarding `CCCCOc1ccc(C(=O)CCN2CCCCC2)cc1`, the activity remaining was 96.6%.
Consider `OCCN1C[C@@H](O)[C@@H](O)C(O)C1CO` (stereo not given in full), for which the activity remaining was 114%.
In the case of `CC(C)=CCC/C(C)=C/CC/C(C)=C/CC/C(C)=C/CC/C(C)=C/CC/C(C)=C/CC/C(C)=C/CC/C(C)=C/CC/C(C)=C/CO` it was 105%.
The figure for `O=C(O)[C@H]1/C(=C/CO)O[C@@H]2CC(=O)N21` is 112%.
In the case of `CC1OC(O[C@H]2/C=C/C=C/C=C/C=C/C=C/C=C/C=C/[C@H](C)[C@@H](O)[C@@H](C)[C@H](C)OC(=O)CC(O)CC(O)CCC(O)C(O)CC(O)CC3(O)C[C@H](O)C(C(=O)O)C(C2)O3)C(O)[C@H](N)C1O` (stereo not given in full), the activity remaining is 89.3%.
For the compound `CC[C@]12C=CCN3CC[C@@]4(c5ccc(OC)cc5N(C)C4[C@@](O)(C(=O)OC)[C@@H]1OC(C)=O)[C@@H]32` (stereo not given in full), the activity remaining was 112%.
As for `CC(=O)OCC(=O)[C@@]1(O)CCC2C3CCC4=CC(=O)CC[C@]4(C)[C@@]3(F)[C@@H](O)C[C@@]21C` (stereo not given in full), the activity remaining was 91.4%.
`C#CCCCCCCCCCCCC(O)CC(O)CO` (stereo not given): the activity remaining is 98.4%.
With `COC(=O)c1c(OC)cc2c(c1C)Oc1c(Cl)c(O)c(Cl)c(C)c1C(=O)O2`, the activity remaining is 116%.
`NC(N)=N/N=C\c1c(Cl)cccc1Cl`: the activity remaining is 97%.
For `CC(=O)CC(=O)CCC(=O)O`, the activity remaining was 102%.
Regarding `CN1C(C(=O)Nc2ccccn2)=C(O)c2sccc2S1(=O)=O`, the activity remaining is 82.2%.
For `COC(=O)C[C@@H]1C2(C)C(=O)[C@@H](CC3C2CC[C@]2(C)C3CC(=O)O[C@H]2c2ccoc2)[C@H](OC(C)=O)C1(C)C` (stereo not given in full), the activity remaining was 109%.
In the case of `O=c1[nH]cnc2c1ncn2C1O[C@H](CO)[C@@H](O)[C@H]1O` (stereo not given in full) it was 112%.
For the compound `NS(=O)(=O)c1cc2c(cc1C(F)(F)F)NCNS2(=O)=O`, the activity remaining is 107%.
The figure for `C=NC(C(=O)NC1C(=O)N2C1SC(C)(C)C2C(=O)O)c1ccccc1` (stereo not given) is 110%; for `O=C(O)C1CC(C2CCCCN2)CN2CCCCC12` (stereo not given) it is 115%.
The figure for `CCOC(=O)[C@H](CCc1ccccc1)N[C@@H](C)C(=O)N1CCC[C@H]1C(=O)O` is 113%.
For `COc1cc(N)c(Cl)cc1C(=O)NC1CCN(Cc2ccccc2)CC1`, the activity remaining is 119%.
`COC1=CC(=O)C(C(=O)c2ccccc2)=CC1=O`: the activity remaining was 93.6%.
For the compound `CCOC(=O)c1ccc(O)cc1`, the activity remaining is 114%.
